Calls of active or inactive are those of the source.

Assay [1] can be described thus: compounds binding Alexa647 anti-His antibody – biochemical, small-molecule microarray, 635 nm fluorescence, artefact control for SMM control protein annotation, primary screen (AID 1128).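 Also: score merges feature fluorescence with signal-to-noise for each printed compound spot.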 Conditions: higher = more signal.
The test system of assay [2] is Human papillomavirus type 1a E7 protein (residues 1-88). Nature of the assay: HPV1a E7 small-molecule binders, primary screen, biochemical, small-molecule microarray, residues 1-88, 635 nm (AID 1129). As to conditions: small-molecule microarray binding, fluorescence 635 nm; higher = more signal.
Assay [3] has as its target Focal adhesion kinase 1 (Homo sapiens) (UniProt Q05397). The assay can be described thus: PTK2 protein binding on printed compound slides – biochemical, small-molecule microarray, 635/667 nm fluorescence, BSA, DTT, primary screen (AID 1130).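 Also: composite of spot emission at 667 nm and signal to noise over triplicate slides.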 As to conditions: 635 nm fluorescence, higher = more signal.
Assay [4] deals with Fibrinogen (Alexa647-labelled). The assay can be described thus: Alexa647-fibrinogen binding to printed small molecules – biochemical, small-molecule microarray, 635/667 nm fluorescence, artefact control for SMM control-protein annotation, profiling panel (AID 1131).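 Also: z-score merges 667 nm fluorescence with per-spot signal-to-noise over triplicate slides.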 Conditions: fibrinogen-A647 binding fluorescence, higher = more signal.
Assay [5] has as its target Follistatin (Homo sapiens) (UniProt P19883). The assay can be described thus: FST protein binding to printed compounds – biochemical, small-molecule microarray, 635/667 nm fluorescence, primary screen (AID 1132). Conditions: 635 nm fluorescence, higher = more signal.
Assay [6] has as its target Fibroblast growth factor 2 (Homo sapiens) (UniProt P09038). The assay can be described thus: basic fibroblast growth factor binding to printed compounds – biochemical, small-molecule microarray, 635/667 nm fluorescence, primary screen (AID 1133). As to conditions: FGF2, fluorescence 635/667, higher = more signal.
Assay [7] in a line: JC-1 mitochondrial potential readout, lung cancer cells – cell-based, A549, JC-1 fluorescence, basal, 24 h, 100 nL, profiling panel (AID 1138).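 Also: A549 lung adenocarcinoma cells under basal conditions with no added stimulus; test concentration not given here.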 As to conditions: higher = more signal.
For assay [8], the system named is Lefty1. The assay can be described thus: Lefty1 protein binding to printed compounds – biochemical, small-molecule microarray, 635/667 nm fluorescence, primary screen (AID 1139). Conditions: fluorescence 635/667, higher = more signal.
Assay [9] deals with wheat germ agglutinin (Triticum aestivum), Alexa647-labelled. The assay can be described thus: Alexa647-WGA lectin binding to printed small molecules – biochemical, small-molecule microarray, 635/667 nm fluorescence, artefact control for SMM control-protein annotation, profiling panel (AID 1140).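 Also: score merges 667 nm feature emission with signal to noise over triplicate slides.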 As to conditions: WGA-A647 binding, 635 nm fluorescence, higher = more signal.
The target of assay [10] is Luciferin 4-monooxygenase (Photinus pyralis) (UniProt P08659). The assay can be described thus: inhibition of purified Photinus pyralis luciferase – biochemical, luminescence, purified enzyme, 2006 set, primary screen (AID 1141).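 Also: cell-free assay with purified firefly luciferase at 100 ng per well in PBS; test concentration not given here.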 Conditions: purified firefly luciferase, SteadyGlo luminescence, 30 min; higher = more signal, called active from +8 up or from −8 down.
Sequence of Luciferin 4-monooxygenase (Photinus pyralis) (P08659 whole entry, looked up): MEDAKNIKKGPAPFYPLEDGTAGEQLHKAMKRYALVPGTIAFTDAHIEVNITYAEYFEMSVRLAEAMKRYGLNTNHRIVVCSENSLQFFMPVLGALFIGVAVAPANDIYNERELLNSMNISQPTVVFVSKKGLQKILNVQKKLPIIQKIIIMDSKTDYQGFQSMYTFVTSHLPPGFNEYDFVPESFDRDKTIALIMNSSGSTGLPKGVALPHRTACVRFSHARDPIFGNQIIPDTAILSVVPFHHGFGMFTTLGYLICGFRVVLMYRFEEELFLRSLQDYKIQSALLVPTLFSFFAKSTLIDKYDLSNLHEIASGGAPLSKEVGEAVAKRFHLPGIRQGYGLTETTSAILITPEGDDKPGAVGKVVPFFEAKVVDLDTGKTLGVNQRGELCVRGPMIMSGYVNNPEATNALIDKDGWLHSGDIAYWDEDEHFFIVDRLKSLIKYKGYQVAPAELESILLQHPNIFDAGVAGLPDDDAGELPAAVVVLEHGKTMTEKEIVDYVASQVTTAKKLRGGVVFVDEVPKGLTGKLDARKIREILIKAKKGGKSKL
For assay [11], the system named is Wnt5a (protein binding on small-molecule microarray). The assay can be described thus: small molecules binding Wnt5a protein – biophysical, small-molecule microarray, 635/667 nm fluorescence, primary screen (AID 1142).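 Also: fluorescence read at 667 nm with signal to noise per printed feature.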 Conditions: 635 nm fluorescence, higher = more signal.
A short description of assay [12]: ATP-based viability of Huh7 replicon cells – cell-based, CellTiter-Glo luminescence, basal, 48 h, cytotoxicity control for HCV replication inhibitor project, primary screen (AID 1143).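 Also: Huh7 hepatoma cells carrying a hepatitis C replication reporter with no stimulus; test concentration not given here.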 Conditions: higher = more signal, called active from +8 up or from −8 down. A general note: In antiviral work, replicon cells carry a viral genome segment that copies itself.
A short description of assay [13]: basal CRE-LacZ reporter activity in PC12 – cell-based, unstimulated, primary screen (AID 1145). As to conditions: no forskolin, luminescence, 4.5 h, higher = more signal, called active from +8 up or from −8 down.
Assay [14] is described as follows: forskolin-driven CRE-LacZ activity in PC12 – cell-based, CRE-LacZ reporter, forskolin-stimulated, primary screen (AID 1146).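 Also: PC12 cells with 6xCRE LacZ reporter stimulated by forskolin 10 µM; beta-galactosidase reporter signal reflecting CREB driven transcription.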 Conditions: luminescence, 4.5 h, higher = more signal, called active from +8 up or from −8 down.
For assay [15], the target named is Streptavidin (Streptomyces avidinii) (UniProt P22629). The assay can be described thus: compounds binding control protein streptavidin – biophysical, small-molecule microarray, 635/667 nm fluorescence, artefact control for SMM compound annotation, primary screen (AID 1147).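 Also: signal reflects streptavidin binding to arrayed compounds as a control protein.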 Conditions: higher = more signal.
Sequence of Streptavidin (Streptomyces avidinii) (P22629 whole entry, looked up): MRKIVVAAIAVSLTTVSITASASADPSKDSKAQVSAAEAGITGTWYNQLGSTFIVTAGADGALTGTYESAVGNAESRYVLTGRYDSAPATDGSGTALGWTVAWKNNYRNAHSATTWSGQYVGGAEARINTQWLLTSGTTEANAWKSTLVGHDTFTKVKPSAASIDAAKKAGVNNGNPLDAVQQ
A short description of assay [16]: probe aInhba binding on compound microarray – biochemical, small-molecule microarray, 635/667 nm fluorescence, primary screen (AID 1148).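 Also: score merges 667nm spot fluorescence with signal-to-noise for antibody binding to printed compounds.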 As to conditions: higher = more signal.
For assay [17], the target named is Torsin-1A (Homo sapiens) (UniProt O14656). Nature of the assay: TOR1A wild-type binding on microarray – cell lysate, small-molecule microarray, lysate, 635/667 nm, primary screen (AID 1149). Conditions: COS7 hTOR1A-WT lysate, 635 nm fluorescence, higher = more signal.
Sequence of Torsin-1A (Homo sapiens) (O14656 whole entry, looked up): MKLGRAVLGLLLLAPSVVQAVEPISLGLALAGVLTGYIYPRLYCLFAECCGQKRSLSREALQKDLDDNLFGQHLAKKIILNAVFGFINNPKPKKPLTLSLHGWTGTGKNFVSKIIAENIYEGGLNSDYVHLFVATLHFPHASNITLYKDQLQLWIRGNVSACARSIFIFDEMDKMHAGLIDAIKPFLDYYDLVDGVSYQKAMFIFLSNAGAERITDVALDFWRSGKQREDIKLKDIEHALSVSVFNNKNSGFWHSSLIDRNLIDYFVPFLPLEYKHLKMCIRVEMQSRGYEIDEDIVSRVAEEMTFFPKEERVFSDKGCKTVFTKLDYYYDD
The target is the same in assay [18]. The assay can be described thus: torsin A mutant lysate binding on microarrays – cell lysate, small-molecule microarray, COS7 lysate, 635/667 nm fluorescence, primary screen (AID 1150).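 Also: score pools 667 nm emission and signal to noise measuring lysate protein binding.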 As to conditions: COS7 hTOR1A mutant lysate, 635 nm fluorescence, higher = more signal.
The subject of assay [19] is Sonic hedgehog protein (Shh). The assay can be described thus: Sonic hedgehog microarray binding compounds – biochemical, small-molecule microarray, 635/667 nm fluorescence, primary screen (AID 1151).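 Also: Shh protein binding to compounds spotted on small-molecule microarray slides; score combines spot fluorescence intensity with signal-to-noise across triplicate slides.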 Conditions: 635 nm fluorescence, higher = more signal.

Sequence of Follistatin (Homo sapiens) (P19883 whole entry, looked up): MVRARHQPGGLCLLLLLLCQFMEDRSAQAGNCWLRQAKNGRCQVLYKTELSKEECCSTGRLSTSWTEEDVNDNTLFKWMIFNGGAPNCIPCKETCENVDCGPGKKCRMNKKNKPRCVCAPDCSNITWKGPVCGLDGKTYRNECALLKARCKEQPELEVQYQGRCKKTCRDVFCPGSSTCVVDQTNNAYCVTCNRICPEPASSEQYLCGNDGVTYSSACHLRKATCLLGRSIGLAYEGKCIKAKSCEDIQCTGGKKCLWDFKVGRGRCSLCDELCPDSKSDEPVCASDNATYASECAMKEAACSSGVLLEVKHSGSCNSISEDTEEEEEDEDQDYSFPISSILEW
Sequence of Focal adhesion kinase 1 (Homo sapiens) (Q05397 whole entry, looked up): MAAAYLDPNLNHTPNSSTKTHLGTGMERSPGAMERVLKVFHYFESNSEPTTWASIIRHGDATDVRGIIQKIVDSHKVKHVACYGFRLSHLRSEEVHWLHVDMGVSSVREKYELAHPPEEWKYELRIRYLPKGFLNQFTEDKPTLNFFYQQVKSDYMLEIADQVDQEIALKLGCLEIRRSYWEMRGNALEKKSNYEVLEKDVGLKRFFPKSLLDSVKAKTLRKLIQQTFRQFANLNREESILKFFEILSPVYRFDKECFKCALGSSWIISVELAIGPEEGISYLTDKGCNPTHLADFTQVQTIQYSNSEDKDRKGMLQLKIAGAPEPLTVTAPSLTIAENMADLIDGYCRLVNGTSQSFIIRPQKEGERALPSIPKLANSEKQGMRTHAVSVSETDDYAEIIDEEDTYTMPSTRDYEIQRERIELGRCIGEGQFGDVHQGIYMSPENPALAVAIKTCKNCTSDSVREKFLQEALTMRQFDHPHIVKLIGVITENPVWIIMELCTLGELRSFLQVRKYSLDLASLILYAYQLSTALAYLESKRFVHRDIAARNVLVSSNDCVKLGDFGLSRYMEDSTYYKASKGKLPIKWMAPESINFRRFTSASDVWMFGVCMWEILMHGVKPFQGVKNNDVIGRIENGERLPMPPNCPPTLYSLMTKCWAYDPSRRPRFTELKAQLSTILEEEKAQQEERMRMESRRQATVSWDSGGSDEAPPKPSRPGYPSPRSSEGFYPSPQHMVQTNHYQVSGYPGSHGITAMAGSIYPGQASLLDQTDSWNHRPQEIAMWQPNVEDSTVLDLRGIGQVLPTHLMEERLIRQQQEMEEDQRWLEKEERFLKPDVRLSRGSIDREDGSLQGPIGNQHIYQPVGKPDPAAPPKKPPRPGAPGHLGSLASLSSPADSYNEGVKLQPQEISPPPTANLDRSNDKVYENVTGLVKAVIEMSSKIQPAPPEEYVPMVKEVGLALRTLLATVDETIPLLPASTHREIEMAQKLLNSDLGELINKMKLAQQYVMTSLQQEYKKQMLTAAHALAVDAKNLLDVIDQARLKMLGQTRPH
Sequence of Fibroblast growth factor 2 (Homo sapiens) (P09038 whole entry, looked up): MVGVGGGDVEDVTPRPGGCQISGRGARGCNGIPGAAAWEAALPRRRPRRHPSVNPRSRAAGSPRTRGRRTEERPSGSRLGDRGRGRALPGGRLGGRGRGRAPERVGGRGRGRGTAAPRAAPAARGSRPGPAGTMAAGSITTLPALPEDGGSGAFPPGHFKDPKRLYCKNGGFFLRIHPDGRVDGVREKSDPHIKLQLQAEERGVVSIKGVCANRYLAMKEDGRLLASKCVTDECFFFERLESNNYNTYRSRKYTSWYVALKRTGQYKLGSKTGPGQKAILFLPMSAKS

As for `CCOC(=O)C[C@H]1[C@H](OC(=O)c2ccccc2-c2ccccc2)[C@@H](NC(=O)C2CCCCC2)c2cc(OCCCO)ccc2N1C(=O)c1ccccc1`, the composite z-score is 0.198 in assay [1]; 0.352 in [2]; -0.268 in [3]; 0.334 in [4]; 0.392 in [5]; 1.39 in [6]. For the same molecule, the composite z-score in [8] was 0.845; in [9], -0.109; in assay [11], 0.364; in [15] it was 0.0739; in [16], 0.0131; in [17] it was 0.128. The composite z-score in assay [18] was found to be 0.197; in assay [19] it was 1.1. Further, the z-score is 1.33 in assay [7]; -0.539 (inactive) in assay [10]; -0.781 (inactive) in assay [12]; 10.2 (active) in assay [13]; -0.278 (inactive) in [14].

As to `CC(C)N1CC=CC23O[C@@H]4/C=C\CCCOC(=O)C4[C@H]2C(=O)N(CCCCCO)[C@@H]3C1=O` (some centres undefined), the composite z-score was -2.21 in assay [1]; -1.79 in assay [2]; -0.925 in [3]; -3.13 in assay [4]; -1.15 in [5]; -1.03 in [6]. Further, the composite z-score in [8] was -1.52; in [9], -1.78; in assay [11], -0.22; in [15], -1.52; in assay [16], -0.244; in assay [17] it was 1.5. Also, the composite z-score in assay [18] was 1.58; in assay [19] it was -0.641. The z-score in assay [7] is 3.68; in assay [10], -1.32 (inactive); in assay [12] it was -0.143 (inactive); in [13], 0.0564 (inactive); in [14] it was 0.392 (inactive).

Consider `COc1cc(CO)cc(I)c1O[C@H]1C=C(C(=O)NCCO)C[C@@H](NCCc2c[nH]c3ccccc23)[C@@H]1O`, for which the composite z-score in assay [1] was 0.876; in [2], 0.579; in [3], -0.0981; in assay [4], 0.824; in assay [5], 0.792; in assay [6], 0.243. For the same molecule, the composite z-score in assay [8] is 0.28; in assay [9], 1.21; in assay [11] it was 0.241; in assay [15], 0.0072; in assay [16], -0.0954; in [17], 0.75. Moreover, the composite z-score in assay [18] is 0.237; in [19] it was 0.888. In addition, the z-score was 0.898 in [7]; 0.47 (inactive) in [10]; -3.34 (inactive) in assay [12]; 2.29 (inactive) in assay [13]; -2.33 (inactive) in assay [14].

Regarding `C[C@@H]1C=CCC(=O)OC[C@H]2O[C@@H](C=C[C@@H]2O)[C@H](C)C=CCC(=O)OC[C@H]2O[C@H]1C=C[C@@H]2O`, the composite z-score in [1] is 0.106; in assay [2], -0.145; in assay [3], -0.095; in assay [4], -0.282; in assay [5] it was 1.53; in assay [6], 1.83. Besides, the composite z-score was 1.75 in assay [8]; -0.312 in assay [9]; 0.375 in assay [11]; 0.412 in [15]; 0.357 in assay [16]; 0.997 in assay [17]. The values for the composite z-score in [18] and in [19] were 0.515 and 2.24, respectively. Also, the z-score is 0.307 in [7]; -0.304 (inactive) in assay [10]; -5.78 (inactive) in assay [12]; 0.247 (inactive) in [13]; -0.724 (inactive) in assay [14].

For the molecule `COCCOC(=O)N1C(=O)[C@@]2(c3cc(C#CCC(C(=O)OC)C(=O)OC)ccc31)[C@H](C(=O)N1CCN(c3ncccn3)CC1)[C@H]1C(=O)O[C@H](c3ccccc3)[C@H](c3ccccc3)N1[C@@H]2c1ccc(O)cc1`, the composite z-score in assay [1] was found to be 1.55; in [2] it was 1.19; in assay [3] it was 0.89; in assay [4], 0.65; in [5], 0.51; in assay [6], 0.393. Moreover, the composite z-score in assay [8] is 0.72; in assay [9], 1.07; in assay [11] it was 0.117; in [15] it was 0.043; in assay [16] it was 0.0386; in [17] it was 0.143. Besides, the composite z-score was determined as 0.731 in assay [18] and 1.38 in [19]. Besides, the z-score was 1.95 in assay [7]; -1 (inactive) in [10]; -3.81 (inactive) in assay [12]; -0.671 (inactive) in assay [13]; -0.784 (inactive) in assay [14].

For `CCCCCCc1nc(C2CC2)c(C)c2c1[Si](C(C)C)(C(C)C)OC2`, the composite z-score in [1] is -0.095; in assay [2], -1.51; in [3] it was -0.695; in assay [4], -0.687; in assay [5], -0.0256; in assay [6] it was -0.0723. Further, the composite z-score in [8] is -0.238; in [9], -0.982; in assay [11], -0.0534; in [15] it was -0.0332; in assay [16], -0.0494; in assay [17], 0.277. The composite z-score is 0.305 in [18] and 0.0027 in assay [19]. Moreover, the z-score is -0.451 in [7]; -0.441 (inactive) in assay [10]; -5.02 (inactive) in assay [12]; 0.236 (inactive) in [13]; -0.75 (inactive) in assay [14].
